The campaign covered roughly 280,000 compounds. About 2,600 (0.93%) were called active. About 8% were inconclusive and are not listed. The call rests on the fitted dose curve; in most records, active means well fitted curve in the direction sought with a large enough effect; inconclusive means small, poorly fitted or top-dose-only effect; inactive means flat fitted curve, though single readings scatter. Shown is part of a subset that was picked to be rich in actives.
Assay: Counterscreen qHTS for Inhibitors of Tau Fibril Formation, Fluorescence Polarization; further: nearly all actives have a fitted effect of over 55% in size
Conditions: tau K18 P301L Alexa594 fluorescence, heparin fibrillization; series mostly up to 57.7 µM; activity change, negative = decrease: at the top concentration
In short: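 Human tau K18 P301L (15 uM unlabeled, 0.24 uM Alexa 594-labeled) in 100 mM sodium acetate pH 7 with 20 uM heparin, 6 hr at 37 C. ThT 30 uM added, 1 hr ambient; Alexa 594 FP and total fluorescence read at 555/632 nm.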
On the % scale 0 is the no-effect control and ±100 the full control effect; potency means the concentration at half of the fitted maximal effect; tags describe the fitted curve by direction and shape or compound fluorescence and quenching.

| Structure (SMILES) | activity change, negative = decrease | Potency |
| --- | --- | --- |
| COc1ccc(/C=C/c2nc(C#N)c(NCc3ccc(F)cc3)o2)cc1OC | -24.2% (inactive) |  |
| COc1ccc(CCNC(=O)Cn2c(=O)cc(C(F)(F)F)c3c(C)nn(C)c32)c(OC)c1 | -5.48% (inactive) |  |
| O=C1c2ccccc2C(=O)N1CCCc1nc(-c2ccccc2)no1 | -12.6% (inactive) |  |
| CCOC(=O)c1ccc2c(c1)N(Cc1cccc(OC)c1)C(=O)c1ccccc1S2(=O)=O | -24.9% (inactive) |  |
| O=C(N/N=C/c1ccc(OCc2ccccc2)cc1)c1ccc(O)cc1 | -29% (inactive) |  |
| Fc1ccc(CN2CCc3nc(Nc4ccccc4)ncc3C2)cc1F | -25.3% (inactive) |  |
| CSc1ccccc1-c1nnc(NC(=O)c2ccc3c(c2)OCCO3)o1 | -1.25% (inactive) |  |
| COc1ccc(NC(=O)c2ccco2)cc1NC(=O)COc1ccc(C)c(C)c1 | -16.3% (inactive) |  |
| O=C(Nc1cccc(C(F)(F)F)c1)c1cnccn1 | -1.32% (inactive) |  |
| Cc1ccc(OC(=O)CCC(=O)Nc2ccc(Br)cc2)cc1 | 5.66% (inactive) |  |
| CCOc1ccc(-n2c(SCC(=O)NCc3ccccc3)nc3n[nH]c(C)c3c2=N)cc1 | -26.8% (inactive) |  |
| CN1CCN(c2ccc(S(=O)(=O)Nc3ccccc3)cc2[N+](=O)[O-])CC1 | -7.58% (inactive) |  |
| COc1ccc(CCNC(=O)c2c3c(nc4ccccc24)C(=O)N(C2CCCCC2)C3)cc1OC | 2.98% (inactive) |  |
| CCc1ccc(CNC(=O)c2ccc(CS(=O)c3ccc(Br)cc3)o2)cc1 (stereo not drawn) | -8.58% (inactive) |  |
| COc1ccc(/C=N/NC(=O)c2ccncc2)cc1CN1CCCc2ccccc21 |  | 14.1 µM [quencher] (active) |
| Fc1ccc2[nH]c3c(N4CCN(Cc5ccc6c(c5)OCO6)CC4)ncnc3c2c1 |  | 25.1 µM [quencher] (active) |
| CCN(CC)CCNC(=O)Cn1ncc2c3ccccc3n(Cc3ccccc3C)c2c1=O | -13.4% (inactive) |  |
| CCOC(=O)C1=C(C)NC(SC)=NC1c1ccccc1 (stereo not drawn) | 5.93% (inactive) |  |
| Fc1ccc(-c2nn(-c3ccccc3Cl)c3c2cnc2ccccc23)cc1 | -24.1% (inactive) |  |
| Cc1nnc(SCC(=O)NCc2ccccc2Cl)c2nn(-c3ccccc3)c(C)c12 | -3.68% (inactive) |  |

| Structure (SMILES) | activity change, negative = decrease | Potency |
| --- | --- | --- |
| Cc1cccc(NC(=S)NCCN(C2CCCCC2)C2CCCC2)c1 | -10.1% (inactive) |  |
| CSc1nc(-c2ccccc2)nc(C(Cl)Cl)n1 | -7.66% (inactive) |  |
| Cc1ccc(NC(=O)Nc2cccc(C(F)(F)F)c2)nc1 | -3.63% (inactive) |  |
| O=C(Nc1ccc(F)cc1F)c1ccc2c(=O)n3c(nc2c1)CCCCC3 | -19.9% (inactive) |  |
| Fc1ccc(C(Nc2ccc(Cl)c(C(F)(F)F)c2)c2nnc(-c3ccccc3)o2)cc1 (stereo not drawn) | -22.3% (inactive) |  |
| Cn1c(=O)c2c(ncn2CC(=O)Nc2cccc(C(F)(F)F)c2)n(C)c1=O | -20% (inactive) |  |
| CC(=O)Nc1nc(C)c(-c2csc(Nc3ccc(S(N)(=O)=O)cc3)n2)s1 | -27.7% (inactive) |  |
| CCOc1ccc(CCNC(=O)c2ccc3c(c2)sc2nc(-c4ccc(F)cc4)cn23)cc1OCC | -23.8% (inactive) |  |
| CCOC(=O)C1CCN(C(=O)Nc2cccc(OC)c2)CC1 | -1.62% (inactive) |  |
| COc1ccc(C(=O)NCC(c2ccc(N(C)C)cc2)N2CCc3ccccc32)c(OC)c1 (stereo not drawn) | -24.1% (inactive) |  |
| COc1ccc(NC(=O)c2c(SC)nsc2SC)cc1 | -3.33% (inactive) |  |
| Cc1cccc(C(=O)N2c3nc(-c4ccco4)nn3C3(CCCCC3)[C@@H]3CCCC[C@@H]32)c1 | -1.79% (inactive) |  |
| CCN1CCN(c2ncnc3c2cnn3-c2ccc(C)c(C)c2)CC1 | -19.4% (inactive) |  |
| O=C(CSCc1cnn(-c2ccccc2)c1-n1cccc1)NCc1ccccc1Br | -5.24% (inactive) |  |
| CN(C)c1ccc(/C=N/N(Cc2ccccc2)c2ccccc2)cc1 | 6.03% (inactive) |  |
| COc1ccc(NC(=O)Nc2ccc3nsnc3c2)cc1 |  | 15.8 µM [quencher] (active) |
| C=C(C)COc1ccc(-c2n[nH]c(C)c2-c2ccccc2)c(O)c1 |  | 15.8 µM [quencher] (active) |
| COc1cccc(C(=O)Nc2nc3ccc(S(C)(=O)=O)cc3s2)c1 | -24.7% (inactive) |  |
| CCSC1=C(C#N)C(=O)n2c1cc1c2CCCC1 |  | 31.6 µM [quencher] (active) |
| Cc1ccccc1Nc1nn2c(=O)c3ccc(C(=O)NCCc4ccc(Cl)cc4)cc3nc2s1 | -23.6% (inactive) |  |

| Structure (SMILES) | activity change, negative = decrease | Potency |
| --- | --- | --- |
| COc1ccc(NC(=O)CSc2nc3ccccc3[nH]2)cc1 | -24.6% (inactive) |  |
| Cn1c(=O)c2c(nc(N/N=C/c3cccs3)n2Cc2ccc(Br)cc2)n(C)c1=O |  | 14.1 µM [quencher] (active) |
| Cc1nc2ccn(Cc3cccnc3)c(=O)c2cc1C(=O)N1CCN(c2ccccc2F)CC1 | -0.563% (inactive) |  |
| O=C(Nc1nc(-c2ccc(-c3ccccc3)cc2)cs1)c1cnccn1 | -17.8% (inactive) |  |
| CCn1cc(NC(=O)Nc2ccc(OC)c(OC)c2)c(C(N)=O)n1 | -7.73% (inactive) |  |
| CCOc1ccc(NC(=O)c2c(NC(=O)Cc3ccccc3)sc3c2CCCCC3)cc1 | -17.4% (inactive) |  |
| CN(c1ccc(OCC(=O)OCC(=O)Nc2cccc([N+](=O)[O-])c2)cc1)S(=O)(=O)c1ccc(F)cc1 |  | 10 µM [quencher] (active) |
| O=C(Cn1cc(/C=N/NC(=O)c2cccc(C(F)(F)F)c2)c2ccccc21)Nc1ccc(F)cc1 |  | 8.91 µM [quencher] (active) |
| CCCN(C(=O)Cn1ncc2c([nH]c3ccc(C)cc32)c1=O)c1ccccc1C | -19.4% (inactive) |  |
| CCOc1ccccc1N(C)C(=O)c1cc2c(s1)-c1ccccc1OC2 | -13.1% (inactive) |  |
| CCOc1cccc(NC(=O)CSc2ncc(-c3ccc(Cl)cc3)[nH]2)c1 |  | 11.2 µM [quencher] (active) |
| COc1ccccc1CC(=O)Nc1ccc([N+](=O)[O-])cc1OC | -24.8% (inactive) |  |
| CN(C)c1cc2c(Nc3ccc4c(cnn4Cc4ccccc4)c3)ncnc2cn1 |  | 7.08 µM [quencher] (active) |
| CSc1nc(Nc2ccc(F)cc2)cc(-c2ccccc2)n1 |  | 7.08 µM [quencher] (active) |
| Cc1cc(C)cc(NC(=O)CSc2nc3nccnc3c(=O)n2CCc2c[nH]c3ccccc23)c1 | 1.4% (inactive) |  |
| O=C(CN1C(=O)COc2ccc(S(=O)(=O)N3CCOCC3)cc21)N1CCN(c2cccc(Cl)c2)CC1 | -9.08% (inactive) |  |
| Cc1cccc(N2CCN(C(=O)CCSCc3ccccc3F)CC2)c1C | -13.6% (inactive) |  |
| Cc1ccc2nc(/C(C#N)=C/c3ccc(-c4ccc(C(=O)OC(C)C)cc4)o3)[nH]c2c1 | -26.4% (inactive) |  |

— PubChem BioAssay AID1463 (National Center for Advancing Translational Sciences (NCATS), 2008)
